This note sets out measurements from ChEMBL document CHEMBL5606460, “ASAP - DENV-2 NS2B-NS3 protease fluorescence single point” (2024).

Hit rate of the full screen: of about 2,000 compounds, about 110 (5.5%) showed an effect of 50% or more. This excerpt belongs to a sample that is enriched for strong results. Non-standard residues stand in square brackets, D forms with d. Residues, ends and D or L forms follow the SMILES beside them. Phg = N[C@H](C(=O)O)c1ccccc1; 4Amb = NCc1ccc(C(=O)O)cc1; Nle = CCCC[C@H](N)C(=O)O

Broadly, the inhibition is the drop in the measured response relative to a control, in per cent.

This experiment addresses Genome polyprotein (dengue virus type 2) (UniProt P29990).
Where [1] appears, read: Thailand/16681/1984, Concentration 25.0 uM, Number of replicates 1.0.

For the molecule `Cn1c(C(=O)Nc2cc(Cl)cc(C(=O)NC(C)(C)CO)c2)cccc1=O`, the inhibition runs as follows: (Thailand/16681/1984, Concentration 49.5 uM, Number of replicates 2.0, Standard deviation 0.4081268580659683 %) -0.99%; (Thailand/16681/1984, Concentration 99.01 uM, Number of replicates 2.0, Standard deviation 2.113430221710736 %) -1.01%; (Thailand/16681/1984, Concentration 198.0 uM, Number of replicates 2.0, Standard deviation 2.072570516879941 %) 0.352%.

Take `NCc1cn(C2CCN(c3nc(-c4ccccc4)cs3)CC2)nn1`: the inhibition is -4.62% (Thailand/16681/1984, Concentration 49.5 uM, Number of replicates 2.0, Standard deviation 0.032513427640456005 %); -3.29% (Thailand/16681/1984, Concentration 99.01 uM, Number of replicates 2.0, Standard deviation 1.6651164489567518 %); 0.094% (Thailand/16681/1984, Concentration 198.0 uM, Number of replicates 2.0, Standard deviation 1.091599962537426 %).

With `CC1(C)C[C@]1(CNC(=O)C1CCN(c2ccc(C=O)cc2)CC1)c1ccccc1`, under setting [1], the inhibition came out at 12.2%.

For `O=Cc1ccc(N2CCC(C(=O)N3CCc4c(Br)cccc4C3)CC2)cc1`, the inhibition under setting [1] amounted to 2.83%.

Regarding `Cc1cc(CO)c2cccc(Cc3ccccc3NC(=O)c3nc(N)n[nH]3)c2n1`, the inhibition by setting is: (Thailand/16681/1984, Concentration 49.95 uM, Number of replicates 2.0, Standard deviation 1.581349166072865 %) 0.804%; (Thailand/16681/1984, Concentration 99.9 uM, Number of replicates 2.0, Standard deviation 1.2268610426733166 %) 4.88%.

Turning to `Cc1cc(CO)c2cccc(Cc3cccc(NC(=O)c4nc(N)n[nH]4)c3)c2n1`, the inhibition runs as follows: (Thailand/16681/1984, Concentration 49.95 uM, Number of replicates 2.0, Standard deviation 2.1470069511188496 %) 1.75%; (Thailand/16681/1984, Concentration 99.9 uM, Number of replicates 2.0, Standard deviation 2.660737289988502 %) 8.09%.

For the molecule `Cc1cc(CO)c2cccc(NC(=O)c3nc(N)n[nH]3)c2n1`, the inhibition (Thailand/16681/1984, Concentration 49.95 uM, Number of replicates 2.0, Standard deviation 1.7045480288991801 %) worked out at 42.6% and the inhibition (Thailand/16681/1984, Concentration 99.9 uM, Number of replicates 2.0, Standard deviation 15.015963199334223 %) came to 67.3%.

Turning to `O=C(NCCc1cncnc1)c1cn([C@H]2CCCNC2)nn1`, the inhibition is, setting by setting: (Thailand/16681/1984, Concentration 49.5 uM, Number of replicates 2.0, Standard deviation 3.1505652659838077 %) -3.39%; (Thailand/16681/1984, Concentration 99.01 uM, Number of replicates 2.0, Standard deviation 0.03260817375590849 %) -4.66%; (Thailand/16681/1984, Concentration 198.0 uM, Number of replicates 2.0, Standard deviation 5.615654862136011 %) -0.277%.

As for `Clc1ccc2[nH]cc(Cc3ccc(-c4nn[nH]n4)cc3)c2c1`, the inhibition by setting is: (Thailand/16681/1984, Concentration 99.5 uM, Number of replicates 2.0, Standard deviation 0.137702183454793 %) 89.8%; (Thailand/16681/1984, Concentration 295.6 uM, Number of replicates 2.0, Standard deviation 0.013886206472581278 %) 98.9%.

Take `O=C(O)[C@H](c1c[nH]c2ccccc12)N1CCC(c2cnc3ccc[nH]c2-3)CC1`: the inhibition reads like this: (Thailand/16681/1984, Concentration 49.5 uM, Number of replicates 2.0, Standard deviation 2.9336110336729484 %) -1.93%; (Thailand/16681/1984, Concentration 99.01 uM, Number of replicates 2.0, Standard deviation 1.2688833051000123 %) -1.4%; (Thailand/16681/1984, Concentration 198.0 uM, Number of replicates 2.0, Standard deviation 1.8509089452057481 %) 0.519%.

Take `CCCCCC(=O)N[C@@H](Cc1ccccc1)C(=O)NCc1cccc(CN)c1`: the inhibition is -0.287% (Thailand/16681/1984, Concentration 49.5 uM, Number of replicates 2.0, Standard deviation 0.5911657110409295 %); -0.251% (Thailand/16681/1984, Concentration 99.01 uM, Number of replicates 2.0, Standard deviation 0.7592516208074989 %); -0.639% (Thailand/16681/1984, Concentration 198.0 uM, Number of replicates 2.0, Standard deviation 1.593950905190228 %).

For the molecule `CCCC[C@H](NC(C)=O)C(=O)N[C@H](C(=O)Nc1cccc(C(N)=O)c1)c1ccc(OCc2ccccc2)cc1`, the inhibition (Thailand/16681/1984, Concentration 49.5 uM, Number of replicates 2.0, Standard deviation 1.3015902921422546 %) is -0.513%; the inhibition (Thailand/16681/1984, Concentration 99.01 uM, Number of replicates 2.0, Standard deviation 0.5153915569037094 %) amounted to 3.33%; the inhibition (Thailand/16681/1984, Concentration 198.0 uM, Number of replicates 2.0, Standard deviation 0.5711740910196359 %) came out at 8.87%.

`CCCC[C@H](NC(C)=O)C(=O)N[C@H](C(=O)Nc1ccc(C(N)=O)cc1)c1ccc(OCc2ccccc2)cc1`: the inhibition was -0.623% (Thailand/16681/1984, Concentration 49.5 uM, Number of replicates 2.0, Standard deviation 2.073896751762033 %); 4.02% (Thailand/16681/1984, Concentration 99.01 uM, Number of replicates 2.0, Standard deviation 0.38726109133313447 %); 23% (Thailand/16681/1984, Concentration 198.0 uM, Number of replicates 2.0, Standard deviation 0.14852549415239058 %).

As to `CCCC[C@H](NC(C)=O)C(=O)N[C@H](C(=O)NCc1ccc(C(N)=O)cc1)c1ccc(OCc2ccccc2)cc1`, the inhibition is, setting by setting: (Thailand/16681/1984, Concentration 49.5 uM, Number of replicates 2.0, Standard deviation 4.54767597440597 %) 18.2%; (Thailand/16681/1984, Concentration 99.01 uM, Number of replicates 2.0, Standard deviation 0.08657569598756192 %) 99.9%; (Thailand/16681/1984, Concentration 198.0 uM, Number of replicates 2.0, Standard deviation 0.08274539039489186 %) 99.7%.

With `CCCC[C@H](NC(C)=O)C(=O)N[C@H](C(=O)NCc1ccc(CN)cc1)c1ccc(OCc2ccccc2)cc1`, the inhibition (Thailand/16681/1984, Concentration 49.5 uM, Number of replicates 2.0, Standard deviation 1.556187076043376 %) is -3.73%; the inhibition (Thailand/16681/1984, Concentration 99.01 uM, Number of replicates 2.0, Standard deviation 1.4164928639405643 %) amounted to 9.94%; the inhibition (Thailand/16681/1984, Concentration 198.0 uM, Number of replicates 2.0, Standard deviation 0.0753329398535839 %) is 99.6%.

For the molecule `CCCC[C@H](NC(C)=O)C(=O)N[C@H](C(=O)NCc1ccc(C(N)=O)cc1)c1ccccc1` (Ac-[Nle]-[Phg]-[4Amb]-NH2), the inhibition by setting is: (Thailand/16681/1984, Concentration 49.5 uM, Number of replicates 2.0, Standard deviation 0.4432432329236086 %) -1.46%; (Thailand/16681/1984, Concentration 99.01 uM, Number of replicates 2.0, Standard deviation 0.9541533154251546 %) -0.354%; (Thailand/16681/1984, Concentration 198.0 uM, Number of replicates 2.0, Standard deviation 1.9838414541082603 %) 1.79%.

As to `CC(=O)N[C@H](C(=O)Nc1cccc(C(N)=O)c1)c1ccc(OCc2ccccc2)cc1`, the inhibition is -2.21% (Thailand/16681/1984, Concentration 49.5 uM, Number of replicates 2.0, Standard deviation 1.41100239398505 %); 0.486% (Thailand/16681/1984, Concentration 99.01 uM, Number of replicates 2.0, Standard deviation 6.402498423083348 %); 0.73% (Thailand/16681/1984, Concentration 198.0 uM, Number of replicates 2.0, Standard deviation 5.599350943845451 %).

With `CCCC[C@H](NC(C)=O)C(=O)N[C@H](C(=O)NCc1ccc(CN)cc1)c1ccccc1`, the inhibition is, setting by setting: (Thailand/16681/1984, Concentration 49.5 uM, Number of replicates 2.0, Standard deviation 1.3580554366166637 %) 0.537%; (Thailand/16681/1984, Concentration 99.01 uM, Number of replicates 2.0, Standard deviation 18.440494023113153 %) 14.1%; (Thailand/16681/1984, Concentration 198.0 uM, Number of replicates 2.0, Standard deviation 14.8908767477505 %) 56%.

Turning to `CCCC[C@H](NC(C)=O)C(=O)N[C@@H](C(=O)NCc1ccc(C(N)=O)cc1)c1ccc(OCc2ccccc2)cc1`, the inhibition reads like this: (Thailand/16681/1984, Concentration 49.5 uM, Number of replicates 2.0, Standard deviation 1.1393107429607887 %) -2.14%; (Thailand/16681/1984, Concentration 99.01 uM, Number of replicates 2.0, Standard deviation 1.3468928227151291 %) -2.15%; (Thailand/16681/1984, Concentration 198.0 uM, Number of replicates 2.0, Standard deviation 1.6817028564994563 %) -0.786%.

As to `c1cnc(C2CCN(Cc3c[nH]c4ccccc34)CC2)nc1`, the inhibition reads like this: (Thailand/16681/1984, Concentration 49.5 uM, Number of replicates 2.0, Standard deviation 0.0814293971969877 %) -4.94%; (Thailand/16681/1984, Concentration 99.01 uM, Number of replicates 2.0, Standard deviation 1.1974150626674833 %) -3.24%; (Thailand/16681/1984, Concentration 198.0 uM, Number of replicates 2.0, Standard deviation 1.6263665310687148 %) -1.42%.

`COC(=O)c1csc(Cn2ncc(C3CCNCC3)c2C)n1`: the inhibition runs as follows: (Thailand/16681/1984, Concentration 49.5 uM, Number of replicates 2.0, Standard deviation 0.7717951129802201 %) -5.62%; (Thailand/16681/1984, Concentration 99.01 uM, Number of replicates 2.0, Standard deviation 0.8815947340216488 %) -4.23%; (Thailand/16681/1984, Concentration 198.0 uM, Number of replicates 2.0, Standard deviation 1.4332580373412276 %) -2.98%.

For the molecule `O=C(Cc1cnc[nH]1)NC1CCN(C(=O)c2cccc3[nH]ncc23)CC1`, the inhibition runs as follows: (Thailand/16681/1984, Concentration 49.5 uM, Number of replicates 2.0, Standard deviation 0.5712330544607026 %) -0.001%; (Thailand/16681/1984, Concentration 99.01 uM, Number of replicates 2.0, Standard deviation 0.88648652906749 %) 0.297%; (Thailand/16681/1984, Concentration 198.0 uM, Number of replicates 2.0, Standard deviation 1.4162803173835237 %) -0.087%.

On to `O=Cc1ccc(N2CCC(C(=O)Nc3n[nH]c4ccc(Br)cc34)CC2)cc1`, for which the inhibition under setting [1] came to 10.1%.

With `CCN(CC)S(=O)(=O)c1ccc(NC(=O)C2CCN(c3ccc(C=O)cc3)CC2)cc1`, under setting [1], the inhibition came to 12.2%.

Regarding `O=C(Nc1cc2c(cc1C1CC1)CNC2)c1cc(F)cc2[nH]ncc12`, the inhibition runs as follows: (Thailand/16681/1984, Concentration 99.5 uM, Number of replicates 2.0, Standard deviation 0.34945873996674337 %) 63.1%; (Thailand/16681/1984, Concentration 295.6 uM, Number of replicates 2.0, Standard deviation 0.6526301250248825 %) 85.2%.

Consider `COc1cc(Cc2c(-c3ccc(F)cc3)noc2C)nc(N2CCNCC2)n1`, for which the inhibition reads like this: (Thailand/16681/1984, Concentration 49.5 uM, Number of replicates 2.0, Standard deviation 0.4285559202279565 %) -0.048%; (Thailand/16681/1984, Concentration 99.01 uM, Number of replicates 2.0, Standard deviation 0.4007548684992308 %) 1.07%; (Thailand/16681/1984, Concentration 198.0 uM, Number of replicates 2.0, Standard deviation 0.4757654271085549 %) 6.24%.

As to `O=Cc1ccc(N2CCC(C(=O)NCc3c(F)ccc(F)c3F)CC2)cc1`, under setting [1], the inhibition amounted to 12.3%.

For the molecule `O=Cc1ccc(N2CCC(C(=O)NCCc3ccc(Cl)c(Cl)c3)CC2)cc1`, under setting [1], the inhibition stood at 11.5%.

With `CCN(CC)C1CCN(C(=O)C2CCN(c3ccc(C=O)cc3)CC2)CC1`, the inhibition under setting [1] came to 12.6%.
